# Bioassay records from PubChem.
# Compounds with a hit are over-represented: about 1.8% of the library has one in this group of screens.
# EWS-Fli inh – EWS/Fli-driven NR0B1 reporter inhibitors, primary screen, A673 cells, NR0B1 luciferase, luminescence, MLPCN library; inhibition, % at 12.6 µM; 350,000 compounds, 0.67% hits; AID 651661, 2012; viability-normalised;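 active means mean inhibition of at least 50% after viability correction, with every replicate also passing that limit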;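 further: firefly luciferase signal divided by Alamar Blue viability fluorescence both relative to DMSO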
# INS-1E GSIS act – GLuc luminescence reporter in INS-1E cells, primary screen for activators of glucose-dependent secretion of insulin | INS-1E GLuc reporter insulin secretion, 2-3 h | activation, % at 16.6 µM | 370,000 compounds, 0.61% hits | AID 743287, 2014;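 active means lowest replicate activation of at least 40%, so every replicate reaches that level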
# RAD54 branch – inhibitors of human RAD54 branch migration, primary screen, biochemical, fluorescence, single point | DNA repair and recombination protein RAD54-like (Homo sapiens), Q92698 | RAD54 Holliday junction branch migration, FAM/BHQ fluorescence | inhibition, % at 10.4 µM | 360,000 compounds, 0.14% hits | AID 602329, 2012;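 active means mean normalized replicate activity at least 40 and at least half of replicates scoring 40 or more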;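 further: inhibitors cause a drop in the FAM fluorescence signal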
# Target sequence (Q92698 whole entry, looked up): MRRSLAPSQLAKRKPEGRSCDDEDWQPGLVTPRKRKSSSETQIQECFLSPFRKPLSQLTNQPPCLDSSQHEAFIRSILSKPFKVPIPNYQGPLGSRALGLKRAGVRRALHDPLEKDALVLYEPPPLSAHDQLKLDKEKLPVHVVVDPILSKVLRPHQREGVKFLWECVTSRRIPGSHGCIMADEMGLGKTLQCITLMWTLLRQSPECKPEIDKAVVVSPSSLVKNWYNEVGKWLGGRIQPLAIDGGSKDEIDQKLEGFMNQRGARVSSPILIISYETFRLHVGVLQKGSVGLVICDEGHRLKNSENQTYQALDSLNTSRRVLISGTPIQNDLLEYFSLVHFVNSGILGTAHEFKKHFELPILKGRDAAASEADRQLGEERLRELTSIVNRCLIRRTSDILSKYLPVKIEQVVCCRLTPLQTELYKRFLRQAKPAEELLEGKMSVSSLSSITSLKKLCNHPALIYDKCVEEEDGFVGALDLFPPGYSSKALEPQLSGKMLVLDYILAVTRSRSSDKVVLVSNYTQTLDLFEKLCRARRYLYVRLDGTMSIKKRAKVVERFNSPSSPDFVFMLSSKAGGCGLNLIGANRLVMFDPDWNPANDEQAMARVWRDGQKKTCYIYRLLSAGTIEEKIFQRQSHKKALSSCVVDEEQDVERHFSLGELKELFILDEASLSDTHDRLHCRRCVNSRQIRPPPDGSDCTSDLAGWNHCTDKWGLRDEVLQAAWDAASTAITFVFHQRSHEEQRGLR
# RAD52 inh – RAD52 DNA annealing inhibitors, primary screen, biochemical, FRET, single point, set 2 | DNA repair protein RAD52 homolog (Homo sapiens), P43351 | recombinant RAD52 DNA annealing, FRET fluorescence | inhibition, % at 18.7 µM | 360,000 compounds, 0.46% hits;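 active means every replicate showing at least 50% inhibition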
# LGR2 inh – inhibitors of bursicon-induced LGR2 CRE-luciferase signal, primary screen, cell-based, HEK293, CRE-luciferase reporter, bursicon stimulation. Drosophila bursicon receptor LGR2 (rickets). bursicon-stimulated, 4 h. 380,000 compounds, 0.35% hits. AID 720647, 2013. inhibition, % at 9.99 µM;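 active means drop in luminescence signal, shown as inhibition above about 50% in the replicate tests, limit read from the data, passing the limit was not always enough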;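 further: agonist challenge used bursicon conditioned medium at about half maximal strength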
# F508del corr – F508del CFTR correction, initial screen, CFBE line, single point | CFBE cells, YFP halide quenching; stimulated with forskolin plus potentiator P3; % fluorescence drop versus neutral controls | activity (quench increase), % at 7.58 µM | 350,000 compounds, 0.36% hits;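 active means mean added fluorescence quench of at least 8% versus neutral control, with both replicates also reaching 8%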;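 further: cells transiently co-express mutant CFTR-F508del with the halide-sensitive YFP; corrector assay measuring rescue of mutant channel to the surface after 24 h compound exposure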
# Hits are given with their value; 0 = inactive; - = no result given; ! = a repeat was not active.
SMILES,EWS-Fli inh,INS-1E GSIS act,RAD54 branch,RAD52 inh,LGR2 inh,F508del corr
O=C1C[C@@](C(=O)NCCN2CCOCC2)(c2ccc([N+](=O)[O-])cc2)[C@@H](c2ccc(CO)cc2I)N1CC12CC3CC(CC(C3)C1)C2,0,-,0,58,-,0
C=CCOc1cccc(C(=O)N2CCC(CCC(=O)NC3CC3)CC2)c1,0,54,0,0,0,0
CC1CN(S(=O)(=O)c2ccc(C(=O)Nc3ccccc3F)cc2)CC(C)O1 (stereo not drawn),0,0,0,0,0,9.1
COc1ccc2nc(NC(=O)c3ccco3)sc2c1,0,0,0,0,81.3,0
N/C(=N\N=C\c1cccs1)SC1CC(=O)N(c2cccc([N+](=O)[O-])c2)C1=O (stereo not drawn),0,0,-,0,0,0
CCC(C)[C@H]1CNC(=O)C(=O)N1CCc1cccc(F)c1 (stereo partly drawn),0,0,-,0,0,0
CCOc1ccc(-c2ccc(SCC(=O)Nc3nnc(CC)s3)nn2)cc1,0,0,-,0,0,0
Cc1ccc(S(=O)(=O)N(C)C[C@@H]2Oc3ccc(NC(=O)Nc4ccc(F)cc4)cc3CC(=O)N([C@H](C)CO)C[C@@H]2C)cc1,63,0,0,0,0,0
CCCCC(CC)C(=O)Oc1ccc(O)c(C(C)(C)C)c1 (stereo not drawn),0,511,0,0,0,0
O=C(N/N=C/c1ccco1)c1cc(-c2ccc3ccccc3c2)n[nH]1,-,82.7,0,-,0,-
CCOC(=O)C1=C(C)NC(C)=C(C(=O)OCC)C1c1cc2ccc(C)cc2[nH]c1=O,-,-,0,-,-,-
CSc1ccc(COC(=O)c2cc([N+](=O)[O-])ccc2N2CCOCC2)cc1,55.2,0,-,0,0,0
COc1ccc(NC(=O)N(C)C[C@H]2Oc3ccc(NS(=O)(=O)c4ccc(C)cc4)cc3CC(=O)N([C@H](C)CO)C[C@H]2C)cc1,0,0,-,-,0,0
C=CCN(CC=C)C(=O)Nc1ccc2nc(C)sc2c1,0,0,-,0,0,0
Cc1ccc(-c2nc(-c3ccccc3)no2)c(Cl)c1,83.9,0,0,0,66.7,0
N#C/C(=C(/O)c1ccc([N+](=O)[O-])s1)c1nc2ccccc2[nH]1,0,0,0,0,0,0
CCOC(=O)C1=NNC(C(=O)OCC)C1C(=O)OCC (stereo not drawn),0,-,0,0,0,0
CCOc1ccc(C(=O)NCCc2ccccc2)cc1,58.7,0,0,0,78.2,0
C[C@H](CO)N1C[C@H](C)[C@H](CN(C)S(C)(=O)=O)Oc2c(NS(=O)(=O)c3cccs3)cccc2C1=O,0,0,0,0,0,0
CN/C(=C/[N+](=O)[O-])NCCSCc1csc(CN(C)C)n1,0,-,0,0,0,0
C[C@@H]1CN([C@@H](C)CO)C(=O)c2cc(NC(=O)Nc3cccc4ccccc34)ccc2O[C@@H](C)CCCCO[C@@H]1CN(C)Cc1ccc2c(c1)OCO2,0,0,0,-,0,8.8
N#C/C(=C/c1ccc(-c2ccc(S(N)(=O)=O)cc2)o1)C(=O)Nc1ccccc1,-,116,0,-,0,-
Cc1ccc(S(=O)(=O)N(CC(=O)Nc2ccc(C)cc2C)C(=O)N2CCN(C)CC2)cc1,0,221,0,0,0,0
N#Cc1c(SCC(=O)O)nc(N2CCOCC2)c2c1CCCC2,0,0,0,0,0,0
CC(O)CC(=O)OC[C@]12CC[C@H]3[C@@](C)(CC[C@H]4C(C)(C)CCC[C@]34C)[C@@H]1CC(C1=CC(=O)OC1O)O2 (stereo partly drawn),59.2,-,0,0,-,0
SMILES,EWS-Fli inh,INS-1E GSIS act,RAD54 branch,RAD52 inh,LGR2 inh,F508del corr
Cc1cc(-n2c(SCC(=O)Nc3ccc(F)c(F)c3)nc3n[nH]c(C)c3c2=N)ccc1Cl,0,250.1,0,0,0,0
CN(C)C(=O)N1CCN(S(=O)(=O)c2ccc3ccccc3c2)CC1,0,0,0,0,0,0
CC1CCCCN1CC(=O)Nc1ccc(Oc2ccccc2)cc1 (stereo not drawn),-,-,0,-,-,-
CCOc1ccc(NC(=O)COC(=O)c2cc([N+](=O)[O-])ccc2N2CCOCC2)cc1,0,0,-,0,0,0
CCN(CC)c1ccc(/C=N/NC(=O)c2ccco2)c(O)c1,0,0,-,0,0,35
COc1ccc(OC)c(/C=C/C(=O)OCC(=O)NC2CCCCCCC2)c1,0,-,0,0,-,0
Cc1cc(NC(=O)c2cccc(F)c2)ncc1NC(=O)c1ccco1,-,-,0,-,-,-
O=C(CCN1CCOCC1)c1ccc2c(c1)OCCO2,-,48,0,-,0,-
O=C(NCCc1ccccc1)c1ccc2c(c1)OCO2,72.9,0,0,0,78.8,0
O=C1[C@H]2[C@@H](c3ccc(Cl)cc3)N3C(=O)N(c4cccc(Cl)c4)C(=O)[C@@]3(Cc3ccccc3)[C@H]2C(=O)N1C1CCCCC1,0,0,0,-,0,0
C[C@H](CO)N1C[C@H](C)[C@H](CN(C)Cc2ccc(C(F)(F)F)cc2)OCCCC[C@H](C)Oc2ccc(NS(=O)(=O)c3ccc(F)cc3)cc2C1=O,73.3,0,0,0,0,0
CCOc1cc(/C=N/NC(=O)CSc2cccc3cccnc23)ccc1O,0,66,-,0,0,0
Cc1cccc(C(=O)NC(=S)Nc2ccc(Cc3ccncc3)cc2)c1,-,-,0,-,-,-
CCOc1ccc(-c2nc(CSCC(=O)NC3CCN(Cc4ccccc4)CC3)c(C)o2)cc1,59,-,0,0,0,0
CCn1cc(C(=O)O)c(=O)c2cc(F)c(N3CCN(C(=S)NC(=O)c4cccc(C)c4)CC3)cc21,0,43.6,-,0,0,0
O=S(=O)(c1ccccc1F)N1[C@@H]2CNC[C@H]1C2c1ccc(/C=C/c2ccccc2)cc1 (stereo partly drawn),0,0,-,52!,0,0
COc1ccc(NC(=O)Nc2ccc3c(c2)C(=O)N([C@H](C)CO)C[C@H](C)[C@@H](CN(C)Cc2ccc(C(F)(F)F)cc2)OCCCC[C@H](C)O3)cc1,0,0,0,0,0,0
CCOc1ccc(N2C(=O)CC(S/C(N)=N/N=C/c3cccs3)C2=O)cc1 (stereo not drawn),-,54,0,-,0,-
CN(C)C(=O)CSC1c2ccccc2C(=O)N1c1ccccc1 (stereo not drawn),0,0,0,0,0,0
C[C@H](CO)N1C[C@H](C)[C@H](CN(C)Cc2ccccc2)OCc2ccccc2-c2ccccc2C1=O,70,0,0,0,0,0
COC(=O)c1ccccc1NCCO,0,120,0,0,0,0
O=C(Cc1ccc(NC(=O)C2CCN(C(=O)c3ccccc3)CC2)cc1)Nc1cccc(C(=O)N2CCCC2)c1,0,0,0,0,0,0
Cc1cccc(N2CC(C(=O)NCC3COc4ccccc4O3)CC2=O)c1C (stereo not drawn),0,-,0,0,0,0
Cc1ccc(-c2csc3ncnc(SCC(N)=O)c23)cc1,0,45,-,0,0,0
COc1ccc(COc2cc(-c3cccc(OC)c3)nc3ccc(NC(=O)C(C)C)cc23)cc1,55.0,0,0,0,0,0
O=C(O)c1ccc2nc(-c3ccccc3)sc2c1,0,0,0,-,63,-
CCOC(=O)N1CCN(C(=O)CCSc2ccccc2)CC1,-,-,0,-,-,-
Cc1nn(-c2ccccc2)c(Cl)c1C1C(C#N)=C(N)OC2=C1C(=O)CC(C)(C)C2 (stereo not drawn),-,-,0,-,-,-
